Drawing on PubChem BioAssay (NCATS), this text covers Potency for 35 compounds.

Values joined by “and” are separate entries in the source; they are usually repeats but may differ in a detail not shown here. Equal entries are not always repeated. Inconclusive results are not listed. Where a call stands in place of a potency, no number is given. Active and inactive are the calls of the source. The call rests on the fitted dose curve; in most records, active means well fitted inhibition curve with a large enough effect; inconclusive means small, poorly fitted or top-dose-only effect; inactive means no such curve, though single readings can be large or run the other way.
Potency means the concentration at half of the fitted maximal effect.

For this experiment, the target named is Cytochrome P450 2C9 (Homo sapiens) (UniProt P11712). Briefly: qHTS Assay for Inhibitors and Substrates of Cytochrome P450 2C9 (AID 883). Further: nearly all actives have a fitted effect of over 60% in size. Particulars: recombinant CYP2C9, luciferin-H luminescence, 60 min; series mostly up to 57.1 µM. The protocol: NIH Molecular Libraries Screening Centers Network [MLSCN] NIH Chemical Genomics Center [NCGC] MLSCN Grant: None NCGC Assay Overview: The P450 gene superfamily is involved in the metabolism and clearance of xenobiotics. This assay used human CYP2C9 to measure the hydroxylation of deoxyluciferin (Luciferin-H; P450 Glo-Buffer) to luciferin. The luciferin is then measured by luminescence after the addition of a luciferase detection reagent. Luciferin-H concentration in the assay was equal to its Michaelis constant KM for CYP2C9. Inhibitors and some substrates limit the production of luciferin, and decrease measured luminescence.
Cytochrome P450 2C9 (Homo sapiens), sequence (P11712 whole entry, looked up): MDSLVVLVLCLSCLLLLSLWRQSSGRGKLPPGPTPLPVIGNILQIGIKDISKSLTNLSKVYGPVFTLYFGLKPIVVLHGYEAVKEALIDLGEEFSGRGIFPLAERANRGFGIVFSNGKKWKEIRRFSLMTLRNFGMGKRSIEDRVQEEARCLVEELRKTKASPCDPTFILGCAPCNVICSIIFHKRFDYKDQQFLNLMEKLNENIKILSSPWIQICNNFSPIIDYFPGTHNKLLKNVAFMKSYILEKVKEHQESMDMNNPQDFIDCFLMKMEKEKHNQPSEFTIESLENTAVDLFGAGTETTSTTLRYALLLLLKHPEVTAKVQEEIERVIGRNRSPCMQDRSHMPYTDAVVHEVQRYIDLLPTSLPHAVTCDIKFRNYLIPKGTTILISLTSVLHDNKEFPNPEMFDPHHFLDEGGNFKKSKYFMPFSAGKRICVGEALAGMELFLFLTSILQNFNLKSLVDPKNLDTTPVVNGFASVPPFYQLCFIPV
NCGC Assay Protocol Summary: Two uL of enzyme and substrate mix (final concentrations: 10nM CYP2C9, 100uM Luciferin-H, 25mM KPO4) were dispensed into a white, solid bottom 1536-well microtiter plate. 23nL of compound was transferred by a pin tool. The plate was incubated at 37C for 10 min. Two uL of an NADPH regeneration solution (Promega supplied reagent) was dispensed and the reaction was allowed to continue for 60 min at 37C. Then the reaction was stopped by reconstituted P450 Glo-Buffer. After another 20 min of incubation the plate was read on the ViewLux (Perkin Elmer) at 60 sec exposure and 2x2 binning. This protocol was carried out with Promega-Glo reagents and further information can be found at http://www.promega.com/tbs/tb325/tb325.pdf. Data were normalized to the to AC100 inhibition (57uM sulphaphenazole). Keywords: P450, CYP2C9, Luciferase, MLSMR, MLSCN, NIH Roadmap, qHTS, NCGC
A general note: qHTS replaces the single test concentration by a dilution series.
Turning to `CN1CCN(C(=O)O[C@@H]2c3nccnc3C(=O)N2c2ccc(Cl)cn2)CC1`, the Potency result was “inactive”.
The figure for `CC(C)[C@H](CO)Nc1nc(Nc2cccc(Cl)c2)c2ncn(C(C)C)c2n1` is 7.94 µM (active); for `C(=C/c1ccccc1)/CN1CCN(CCOC(c2ccccc2)c2ccccc2)CC1` it is 5.01 µM (active); for `Fc1ccc(C(OCCN2CCN(C/C=C\c3ccccc3)CC2)c2ccc(F)cc2)cc1` it is 7.94 µM (active).
`COc1ccc(CNC(=O)/C=C\c2ccc3[nH]cc(CCN(C)C)c3c2)cc1`: the Potency result is “inactive”.
For `CN(C)Cc1c[nH]c2ccccc12`, the Potency result was “inactive”.
The figure for `CC(C)[C@@]1(NC(=O)[C@@H]2C[C@H]3c4cccc5[nH]cc(c45)C[C@@H]3N(C)C2)O[C@@]2(O)[C@H]3CCCN3C(=O)[C@H](Cc3ccccc3)N2C1=O` is 2.51 µM (active) and 6.31 µM (active); for `COc1ccn(C)c(=O)c1C#N` it is “inactive”.
In the case of `COc1cccc2c1cc([N+](=O)[O-])c1c(C(=O)O)cc3c(c12)OCO3`, the Potency result is “inactive”.
On to `N[C@H](C(=O)O)c1cc(=O)[nH]o1`, for which the Potency result is “inactive”.
Under `CC(C)n1cnc2c(C(=O)N[C@H]3CN4CCC3CC4)cc(Cl)cc21` stands 0.398 µM (active); under `C[C@@H](N)Cn1ccc2cc(F)c(Cl)cc21`, 3.98 µM (active); under `COc1ccc2[nH]cc(CCN(C)C)c2c1`, “inactive”.
The figure for `Clc1cncc(N2CCNCC2)n1` is 2 µM (active).
Turning to `OC1(c2ccc(Cl)cc2)CCN(Cc2c[nH]c3ccccc23)CC1`, the Potency entry was “inactive”.
Turning to `S=C=Nc1cccc(C2(N3CCCCC3)CCCCC2)c1`, the Potency result was “inactive”.
Under `Nc1nc2ccc(Cl)cc2c2nc(-c3ccco3)nn12` stands “inactive”.
Under `Cc1cccc([C@H](C)c2cnc[nH]2)c1C` stands 0.199 µM (active); under `N[C@H](CP(=O)(O)O)C(=O)O`, “inactive”; under `N[C@H](CCCCCP(=O)(O)O)C(=O)O`, “inactive”.
Under `C/C(O)=C(/C#N)C(=O)Nc1cc(Br)ccc1Br` stands 7.94 µM (active); under `C=CCN1C[C@H](C)N([C@H](c2ccc(C(=O)N(CC)CC)cc2)c2cccc(O)c2)C[C@H]1C`, 3.98 µM (active); under `CCN1C[C@]2(COC(=O)c3ccccc3N3C(=O)C[C@H](C)C3=O)CC[C@H](OC)[C@@]34[C@@H]5C[C@H]6[C@H](OC)[C@H]5[C@](O)(C[C@@H]6OC)[C@@](O)([C@@H](OC)[C@@H]23)[C@@H]14`, “inactive”.
In the case of `CCOC(=O)c1ncn2c1[C@H]1CCCN1C(=O)c1cc(OC)ccc1-2`, the Potency entry was “inactive”.
Take `O=C(O)c1ccccc1-c1c2cc(Br)c(=O)cc-2oc2[c]([Hg])c(O)c(Br)cc12`: the Potency is 0.631 µM (active).
For the compound `O=C1Nc2ccc(I)cc2/C1=C/c1cc(Br)c(O)c(Br)c1`, the Potency was 0.0794 µM (active).
`CN1C(=O)CCS(=O)(=O)[C@H]1c1ccc(Cl)cc1`: the Potency result was “inactive”.
Take `CC1=C[C@@H]2c3cccc4[nH]cc(c34)C[C@H]2N(C)C1`: the Potency result was “inactive”.
The entry for `COC(=O)CN1CN(c2ccccc2)C2(CCN(Cc3ccc4ccccc4c3)CC2)C1=O` is “inactive”.
Turning to `Cc1c(C(=O)c2ccc3ccccc3c2)c2cccc3c2n1[C@H](CN1CCOCC1)CO3`, the Potency entry is “inactive”.
Under `COc1c2ccoc2cc2oc(=O)ccc12` stands 5.01 µM (active).
Take `Cc1cc(O)c2c(c1)C(=O)c1cc(O)cc(O)c1C2=O`: the Potency was 7.94 µM (active).
With `C[C@@H](Cc1ccc(OCC(=O)O)cc1)NC[C@H](O)c1cccc(Cl)c1`, the Potency was 6.31 µM (active).
Turning to `Cn1cc(C(=O)C(=O)N[C@H]2CN3CCC2CC3)c2ccccc21`, the Potency entry is “inactive”.
Under `O=C1C2CCN(CC2)C1(CO)CO` stands 0.0631 µM (active).
